Rows were chosen to be rich in hits. Some 0.78% of all compounds tested hit in one or more screens of this group.
BLM helicase inh: Bloom syndrome helicase (human) inhibition. 350,000 compounds, 0.2% hits. recombinant BLM DNA unwinding, fluorescence dequenching. Potency, µM (doses to about 56.1 µM), for inactives: top-dose activity change, negative = inhibition, actives largely listed as inhibitors;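 further: plate controls were vehicle for no effect and no enzyme for full effect; nearly all actives have a fitted effect of over 35% in size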
APE1 inh: APE1 (human) endonuclease inhibition; recombinant APE1, TAMRA/BHQ-2 abasic DNA cleavage fluorescence; Potency, µM (series often up to 65.8 µM), without a hit: top-dose activity change, negative = inhibition, most hits filed as inhibitors; 350,000 compounds, 0.35% hits; AID 2517;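 further: plate controls were vehicle for no effect and reference inhibitor for full effect; nearly all actives have a fitted effect of over 55% in size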
Target sequence (P27695 whole entry, looked up): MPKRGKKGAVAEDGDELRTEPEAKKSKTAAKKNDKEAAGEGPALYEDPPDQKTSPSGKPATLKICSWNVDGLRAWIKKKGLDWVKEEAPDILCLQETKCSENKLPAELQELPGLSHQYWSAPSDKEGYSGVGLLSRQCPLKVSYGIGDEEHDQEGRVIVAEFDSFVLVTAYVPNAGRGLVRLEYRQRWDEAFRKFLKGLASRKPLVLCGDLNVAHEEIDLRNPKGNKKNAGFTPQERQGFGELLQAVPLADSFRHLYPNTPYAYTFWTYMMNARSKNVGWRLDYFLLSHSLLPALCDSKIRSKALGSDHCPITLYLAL
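Measures dequenching upon AP-site incision of a 5'-TAMRA/3'-BHQ-2 THF-containing duplex, 50 nM; human APE1 0.75 nM after 15 min room-temperature exposure to compound; kinetic three-point read at one-minute spacing.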
L3MBTL1 inh: L3MBTL1 (human) inhibition; Potency, µM (titrated, usually from 57.1 µM), without a hit: at the highest dose activity, negative = inhibition, hits mostly inhibitors; AlphaScreen L3MBTL1–H3K9me1 peptide binding; 230,000 compounds, 0.66% hits; further: nearly all actives have a fitted effect of over 60% in size
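Read-out is AlphaScreen signal from streptavidin donor and nickel chelate acceptor beads (10 ug/mL final each) bridging L3MBTL1 (50 nM) and biotinylated K9-monomethylated H3(1-15) peptide (75 nM), after 30 min compound exposure at room temperature.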
RECQ1 inh-1: blocks DNA unwinding by human RECQ1 | P46063 | RECQ1 DNA unwinding, red fluorescence kinetic read | Potency, µM (titrated, usually from 57.3 µM), for the others: top-dose activity, negative = inhibition, usual class: inhibitors | 240,000 compounds, 0.54% hits | AID 2549;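 further: plate controls were vehicle for no effect and no enzyme for full effect; nearly all actives have a fitted effect of over 30% in size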
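RECQ1T1 50 nM; forked duplex (20 bp + 30-nt ss tails) 200 nM, ATP 2 mM final; pH 8.0, 2 mM MgCl2, 2.5 ug/ml poly(dI-dC); 15 min compound preincubation; discontinuous kinetic read over 2 h at RT.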
RECQ1 conf: confirmation of human RECQ1 helicase inhibitors; shares compounds with RECQ1 inh-1; RECQ1 helicase DNA unwinding, fluorescence; Potency, µM (doses to about 229 µM), for inactives: at the highest dose activity change, negative = inhibition, hits mostly inhibitors; 610 compounds, 28% hits; AID 2708; further: nearly all actives have a fitted effect of over 45% in size
ADP FP counter: ADP displacement flagged in RECQ1 inhibitor counter-screen. Potency, µM (doses to about 228 µM), for the others: at the top dose activity change, negative = inhibition, usual class: inhibitors. ADP fluorescence polarization displacement counterscreen. shares compounds with RECQ1 inh-1. AID 2711. 530 compounds, 27% hits; further: nearly all actives have a fitted effect of over 45% in size
RECQ1 inh-2: confirmation of human RECQ1 helicase inhibitors. shares compounds with RECQ1 inh-1. recombinant RECQ1 DNA unwinding, red fluorescence. Potency, µM (titrated, usually from 119 µM), inactives show top-dose activity, negative = inhibition, actives largely listed as inhibitors. 1,100 compounds, 15% hits. AID 504841; further: nearly all actives have a fitted effect of over 50% in size
An asterisk follows results filed as active; i = inactive; ? = inconclusive; . = no result given; [ ] = dose if it differs, or a comment. The call rests on the fitted dose curve; in most records, active means well fitted curve in the direction sought with a large enough effect; inconclusive means small, poorly fitted or top-dose-only effect, or another doubt; inactive means no such curve, though single readings can be large; an effect the other way counts as inactive or inconclusive. Unless noted, on the % scale 0 is the no-effect control and ±100 the full control effect; potency means the concentration at half of the fitted maximal effect.

SMILES	BLM helicase inh	APE1 inh	L3MBTL1 inh	RECQ1 inh-1	RECQ1 inh-2	others
CC1=C(/C=C/C(C)=C\C=C\C(C)=C\C(=O)O)C(C)(C)CCC1	3%	-2%	.	7%	.
COc1ccccc1N1C(=O)CC(N2CCc3ccccc32)C1=O (configuration not stated)	-4%	?	?	?	-5%
O=C(CSc1ccc(-c2ccco2)nn1)NCCc1ccccc1	-26%	?	.	40µM*	-14%
O=C1NC(=Nc2ccc3ccccc3c2)S/C1=C/c1ccco1	18µM*	?	28µM*	?	?
O=C(Cn1c(=O)n(-c2ccccc2)c(=O)c2sc3ccccc3c21)NC1CCCC1	-5%	.	.	.	.
O=c1cc(-c2ccccc2)nc2nc(-c3ccco3)[nH]n12	-15%	-6%	-8%	25µM*	-4%
CC(NC(=O)/C(=C/c1cccc([N+](=O)[O-])c1)NC(=O)c1ccco1)C(=O)O (configuration not stated)	2%	21%	8%	-11%	.	RECQ1 conf=0%;ADP FP counter=8%
CCS(=O)(=O)N1CC(=O)N(c2cccc(C)c2C)C(C)(C(=O)NC2CCCCCC2)C1 (configuration not stated)	-1%	.	.	.	.
COc1cc(/C=C2\Oc3cc(O)ccc3C2=O)ccc1O	-9%	-7%	.	?	79µM*
O=c1cc(-c2ccccc2)oc2cc(O[C@@H]3O[C@H](CO)[C@@H](O)[C@H](O)[C@H]3O)c(O)c(O)c12	2%	?	.	0%	.
CCn1c(CSc2nnc(-c3ccncc3)n2CCOC)nc2cc(C(=O)O)ccc21	-10%	-8%	6%	22µM*	-178%	RECQ1 conf=56µM*;ADP FP counter=4.5µM*
Cc1ccc(S(=O)(=O)c2nc(S(C)(=O)=O)sc2N(C)Cc2ccccc2)cc1	-6%	.	.	.	.
CCOc1ccc2noc3c2c1C(=O)c1ccccc1-3	-6%	-4%	-12%	i	.
Cc1cc(N)c2ccccc2[n+]1CCCCCCCCCC[n+]1c(C)cc(N)c2ccccc21	-27%	?	.	?	.	RECQ1 conf=?;ADP FP counter=22µM*
CCc1nnc(NC(=O)C(NC(=O)c2ccccc2Cl)C(C)C)s1 (configuration not stated)	-1%	6%	0%	-7%	.
O=C(CCS(=O)(=O)c1ccc(Br)cc1)NCc1cccs1	1%	?	.	?	?
COc1ccc2c(c1)C(=O)[C@H](OC(=O)Nc1cc(OC)c(OC)c(OC)c1)[C@@H](c1ccc(OC)c(Br)c1)O2	-6%	0%	.	4%	.
Nc1nc(Nc2ccc(Cl)cc2)nc(NCc2ccco2)c1[N+](=O)[O-]	?	16%	-9%	16µM*	79µM*	RECQ1 conf=32µM*;ADP FP counter=10%[91.9 µM]
Cc1cccc(N2CCN(C(=O)/C=C/c3cccs3)CC2C)c1 (configuration not stated)	-7%	9%	.	i	.
COc1ccccc1NC(=O)C(Cc1ccccc1)NS(=O)(=O)c1ccc2c(c1)CCN2C(C)=O (configuration not stated)	-9%	.	.	.	.
COc1ccc(Cl)cc1Nc1nc(N)c2ccccc2n1	-7%	-6%	-4%	.	.
Cc1ccc(NC2=Nc3ccccc3N3C2=Nc2c(c(C)nn2-c2ccccc2)C3c2ccc(O)c(O)c2)cc1 (configuration not stated)	-14%	0%	6%	32µM*	?
CCCCNC(=O)NS(=O)(=O)c1ccc(C(=O)O)cc1	2%	-1%	.	3%	.
Cc1ccc(/C=C/C(=O)c2ccc(N3CCOCC3)cc2)s1	-6%	-5%	-19%	?	-26%
COC(=O)C1=C[C@@H](C(=O)OC)[C@@H]2C3=C(C(=O)C2(C)C)[C@H](c2ccccc2)[C@@H]2C(=O)N(c4ccccc4)C(=O)[C@@H]2[C@@H]3C1	-2%	-7%	.	-2%	.
SMILES	BLM helicase inh	APE1 inh	L3MBTL1 inh	RECQ1 inh-1	RECQ1 inh-2	others
CCN1CCN(c2cc(C)c3cc(NC(=O)c4ccc(OC)c(OC)c4)ccc3n2)CC1	-7%	-1%	.	22µM*	?
CCc1ccc(NC(=O)c2ccc(Cn3nc(N4CCN(c5ccccc5)CC4)ccc3=O)o2)cc1	-19%	.	.	.	.
CCn1c(SCC(=O)OC)nc2sc3c(c2c1=O)CCC3	-22%	?	?	?	?
COc1ccc(OC)c(-c2c3cc(O)c(=O)cc-3oc3cc(O)c(O)cc23)c1	28µM*	32µM*	0.79µM*	35µM*	40µM*
COCc1cc(=O)n2[nH]c(-c3ccsc3-n3c(C)ccc3C)cc2n1	?	25µM*	.	?	-24%
NCCNCCNCCN	-11%	20%	?	-12%	.
Cc1ccc(N(Cc2cccs2)C(=O)c2ccc(Br)o2)cc1	-11%	.	.	.	.
COc1ccc(-c2nc3cnc(N4CCOCC4)nc3n(-c3ccc(OC)cc3)c2=O)cc1	-16%	14µM*	.	?	-4%
O=c1[nH]c(/C=C\c2cccc(O)c2)nc(O)c1[N+](=O)[O-]	5%	-7%	3%	.	.
Cn1c(Cn2nnc3ccccc32)nnc1SCC(=O)N1c2ccccc2Sc2ccccc21	-5%	?	21%	i	.	RECQ1 conf=-4%;ADP FP counter=25%
CCN1C(=O)C(CC(=O)Nc2ccc(F)cc2)N(CCc2ccc(OC)cc2)C1=S (configuration not stated)	-13%	-7%	2%	22µM*	-17%
O=C(Nc1nc(-c2ccccc2)cs1)Nc1ccc(F)cc1F	-12%	-1%	0%	?	-11%
CC1=Nc2ccccc2/C1=C\c1nc(-c2ccc(F)cc2)oc1O	-19%	9%	.	?	?
CC(=O)c1ccc(S(=O)(=O)Nc2ccc(-c3ccc4nnc(C)n4n3)cc2)cc1	-18%	?	.	?	?
Cc1onc(-c2c(F)cccc2Cl)c1C(=O)OCC(=O)c1c[nH]c2ccccc12	-15%	?	.	22µM*	-25%
CCOC(=O)/C(=C/C=C1\Sc2cc(OCC)c(OCC)cc2N1CC)C(C)=O	-1%	?	-3%	10µM*	.	RECQ1 conf=?;ADP FP counter=45µM*
O=C(O)Cc1cccc(OCCCN(Cc2cccc(C(F)(F)F)c2Cl)CC(c2ccccc2)c2ccccc2)c1	?	-16%	.	?	25µM*
Cc1ccc(CNS(=O)(=O)c2ccc3c(c2)CCN3C(=O)CCCC(=O)O)cc1	2%	-11%	.	i	.	RECQ1 conf=14%;ADP FP counter=-8%
O=C(NCc1n[nH]c(=S)n1-c1cccc(C(F)(F)F)c1)c1ccc(S(=O)(=O)N2CCCC2)cc1	-1%	25%	.	i	.	RECQ1 conf=-4%;ADP FP counter=8%

Screening data as filed in PubChem BioAssay.
